Measured values reported in the supplement of paper PMC3545927.
Some of the results follow. How many sequences the whole screen found active is unknown.

Biological target: furin, P09958
Assay: furin cleavage Z-score vs untreated control; higher = more cleavage, active = 3.5 or more, inactive = 1 or less, 8 variable residues between constant flanks
Method in brief: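 Abundance of DNA freed from bead-bound 8-mer peptide–cDNA fusions by purified furin was measured as sequencing read counts after PCR adapter tagging. Cutting ran 7.5, 15 or 30 min in 0.01 ml of 50 mM HEPES pH 7.5 with CaCl2 and NaCl at 1:10 enzyme:substrate. The cleavage Z-score expresses these log counts against furin-free reactions after lowess adjustment and median absolute deviation scaling.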

Chain of furin, P09958 (P09958 whole entry): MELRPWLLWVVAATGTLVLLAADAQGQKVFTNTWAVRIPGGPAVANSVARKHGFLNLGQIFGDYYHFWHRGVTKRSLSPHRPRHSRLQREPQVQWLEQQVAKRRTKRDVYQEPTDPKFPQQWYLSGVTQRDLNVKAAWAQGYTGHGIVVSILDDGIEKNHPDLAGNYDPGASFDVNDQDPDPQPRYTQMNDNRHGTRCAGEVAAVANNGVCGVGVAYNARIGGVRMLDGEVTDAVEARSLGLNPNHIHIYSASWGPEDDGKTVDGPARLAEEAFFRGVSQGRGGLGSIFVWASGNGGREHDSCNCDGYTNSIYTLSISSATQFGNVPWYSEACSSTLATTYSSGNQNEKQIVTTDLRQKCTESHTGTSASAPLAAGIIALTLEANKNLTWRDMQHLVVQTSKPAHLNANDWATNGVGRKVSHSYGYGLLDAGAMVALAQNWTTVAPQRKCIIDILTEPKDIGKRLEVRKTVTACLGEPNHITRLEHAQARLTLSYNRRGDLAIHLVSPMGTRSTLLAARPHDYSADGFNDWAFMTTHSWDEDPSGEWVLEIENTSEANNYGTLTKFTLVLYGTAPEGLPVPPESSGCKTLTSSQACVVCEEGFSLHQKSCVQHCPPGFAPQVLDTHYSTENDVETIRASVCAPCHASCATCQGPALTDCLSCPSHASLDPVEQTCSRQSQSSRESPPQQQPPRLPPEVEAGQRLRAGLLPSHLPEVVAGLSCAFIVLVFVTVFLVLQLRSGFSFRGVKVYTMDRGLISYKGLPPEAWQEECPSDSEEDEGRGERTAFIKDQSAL

Row | Sequence | furin cleavage Z-score (7.5 min) | furin cleavage Z-score (15 min) | furin cleavage Z-score (30 min)
1 | CAAHWGVLAGAGNASASA [HC336] | -1.27 (inactive) | -1.2 (inactive) | -0.699 (inactive)
2 | CASLHLKKRIAGNASASA [FS-625] | -0.694 (inactive) | -1.61 (inactive) | 0.811 (inactive)
3 | CAIQSRRKKIAGNASASA [FS-443] | 0.424 (inactive) | -0.328 (inactive) | 0.24 (inactive)
4 | CAIYCRKKRIAGNASASA [FS-806] | 2.51 | 0.629 (inactive) | 4.48 (active)
5 | CAKKRRKKRIAGNASASA [FS-936] | 3.69 (active) | 6.37 (active) | 7.05 (active)
6 | CAEWLRKKRIAGNASASA [FS-418] | 0.96 (inactive) | 1.09 | 1.3
7 | CAYREVPCHRAGNASASA [HC2429] | 1.27 | -0.258 (inactive) | -1.27 (inactive)
8 | CACNDSLNTGAGNASASA [HC375] | -1.58 (inactive) | 0.314 (inactive) | -2.54 (inactive)
9 | CAVVCCSMAYAGNASASA [HC2063] | 0.877 (inactive) | 1.72 | 0.58 (inactive)
10 | CADRSRGKRFAGNASASA [FS-410] | 7.7 (active) | 10.3 (active) | 8.8 (active)
11 | CAKKIRGKRFAGNASASA [FS-672] | 6.75 (active) | 8.84 (active) | 7.44 (active)
12 | CATTPSSGSWAGNASASA [HC55] | -0.371 (inactive) | -0.739 (inactive) | -0.54 (inactive)
